Shown are actives, neighbours in structure and some others; about 5.8% of the full set was active somewhere.
SW480 rereplic: A quantitative high throughput screen for small molecules that induce DNA re-replication in SW480 colon adenocarcinoma cells; SW480 DNA re-replication, Hoechst DNA content imaging, 48 h; Potency, µM (titrated, usually from 46.1 µM), for inactives: top-dose re-replication activation, actives largely listed as activators; 340,000 tested, 1.8% active; AID 624297, 2012; also: % of control where 0% means no effect; nearly all actives have a fitted effect of over 55% in size
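Cells (250 per well) received 23 nL compound or DMSO by pin tool and were kept 48 hr at 37 C, 5% CO2. Nuclei were then stained with Hoechst for 40 min and scanned for DNA content.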
MCF10A rerep: A quantitative high throughput screen for small molecules that induce DNA re-replication in MCF 10a normal breast cells. Potency, µM (top dose mostly 46.1 µM), inactives show top-dose activity, positive = re-replication, hits mostly activators. 350,000 tested, 2.9% active. MCF 10A DNA re-replication, Hoechst nuclear intensity, 48 h. AID 624296, 2012; also: % of control where 0% means no effect; nearly all actives have a fitted effect of over 50% in size
PINK1 expr mod: A Quantitative High throughput Screen to Identify Chemical Modulators of PINK1 Expression. PINK1 immunofluorescence, high-content cytometry, 24 h. Potency, µM (series often up to 76.6 µM), for the others: at the highest dose activation (PINK1 increase), actives largely listed as activators. 410,000 tested, 0.2% active; active = well fitted activation curve with a large enough effect; inconclusive = small, poorly fitted or top-dose-only effect; cell line not stated here; also: % of control where 0% means no effect; nearly all actives have a fitted effect of over 65% in size
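Compound titrations (5 concentrations, 24 h) on a stable cell line; DMSO and CCCP controls. Endpoint: fixed-cell PINK1 immunofluorescence with mitochondrial, cell and nuclear markers, scanned by microplate cytometer.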
KB-3-1 cytotox: qHTS assay for MDR1-selective chemotherapeutics: Primary screen using the parental adenocarcinoma cell KB-3-1 | KB-3-1 viability, CellTiter-Glo ATP luminescence, 72 h | Potency, µM (highest dose often 46.1 µM), hits mostly cytotoxic | 400,000 tested, 1.4% active; also: % is scaled to controls: 0 for no effect and ±100 for the full control effect; nearly all actives have a fitted effect of over 60% in size
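Viability of parental KB-3-1 cells, measured by CellTiter-Glo luminescence, followed a 72 h incubation at 37 °C with pinned compounds in phenol-red-free DMEM containing 10% FBS.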
KB-V1 cytotox: qHTS assay for MDR1-selective chemotherapeutics: Primary screen using the drug-selected MDR subline cells KB-V1 | KB-V1 MDR cells viability, CellTiter-Glo, 72 h | Potency, µM (titrated, usually from 46.1 µM), actives largely listed as cytotoxic | 400,000 tested, 3.4% active; also: % is scaled to controls: 0 for no effect and ±100 for the full control effect; nearly all actives have a fitted effect of over 60% in size
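KB-V1 cells (P-gp-expressing MDR subline of KB-3-1) in phenol-red-free DMEM with 10% FBS were exposed to library compounds over a concentration series for 72 h at 37 degrees C. Viability read by CellTiter-Glo luminescence; concentration-effect curves fitted after normalization.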
ALOX12 inh: Primary qHTS assay for inhibitors of human arachidonate 12S-lipoxygenase (ALOX12): Round 2; 580,000 tested, 1.1% active; Potency, µM (doses to about 108 µM), inactives show at the highest dose activity change, negative = inhibition, hits mostly inhibitors; purified 12hLO, xylenol orange hydroperoxide absorbance; Polyunsaturated fatty acid lipoxygenase ALOX12 (Homo sapiens), P18054; also: % is scaled to controls: 0 for no effect and ±100 for the full control effect
Target sequence (P18054 whole entry, looked up): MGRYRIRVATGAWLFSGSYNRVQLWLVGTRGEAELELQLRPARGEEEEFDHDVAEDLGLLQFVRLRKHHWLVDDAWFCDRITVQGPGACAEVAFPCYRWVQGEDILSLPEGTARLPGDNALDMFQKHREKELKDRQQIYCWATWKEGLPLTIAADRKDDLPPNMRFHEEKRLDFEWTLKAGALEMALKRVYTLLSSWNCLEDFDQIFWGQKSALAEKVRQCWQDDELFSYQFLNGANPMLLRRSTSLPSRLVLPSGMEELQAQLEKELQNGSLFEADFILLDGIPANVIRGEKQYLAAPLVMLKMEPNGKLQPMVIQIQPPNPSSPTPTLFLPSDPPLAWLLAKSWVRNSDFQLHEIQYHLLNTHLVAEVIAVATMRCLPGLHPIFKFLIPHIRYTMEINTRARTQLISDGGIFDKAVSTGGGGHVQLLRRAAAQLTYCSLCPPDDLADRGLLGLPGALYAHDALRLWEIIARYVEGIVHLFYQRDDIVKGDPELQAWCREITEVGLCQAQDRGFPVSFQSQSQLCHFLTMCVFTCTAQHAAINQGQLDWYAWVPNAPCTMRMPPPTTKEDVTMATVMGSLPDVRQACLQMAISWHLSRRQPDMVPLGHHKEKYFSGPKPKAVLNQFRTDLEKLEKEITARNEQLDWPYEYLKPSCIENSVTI
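Hydroperoxide product was detected by ferrous iron/xylenol orange as the 573 to 405 nm absorbance ratio. Arachidonic acid at 40 uM (final) was turned over for 30 min at room temperature by 150 nM human 12hLO, pH 7.0 Hepes buffer, after 15 min compound preincubation.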
* marks the source's active call; other numbers are inactive results; i = inactive; u = inconclusive; x = no result shown; [ ] = another dose, or the depositor's remark. Unless noted, calls follow the shape of the dose curve; as a rule, active = well fitted curve in the direction sought with a large enough effect; inconclusive = small, poorly fitted or top-dose-only effect, or another doubt; inactive = no such curve, though single readings can be large; an effect the other way counts as inactive or inconclusive. Potency is read from the fitted curve at half-maximal effect.

SMILES	SW480 rereplic	MCF10A rerep	PINK1 expr mod	KB-3-1 cytotox	KB-V1 cytotox	ALOX12 inh
CC(C)=CC[C@@H](O)C1=CC(=O)c2c(O)ccc(O)c2C1=O	x	x	x	x	x	2.17µM*
Cn1c2c(c3ccccc31)CCN(CCCCN1CCN(c3ccccc3)CC1)C2=O	u	u	-3.8%	i	5.8µM*	-12.1%
Cc1cc(C)c2c(=O)cc(C(=O)N3CCN(c4cccc(Cl)c4)CC3)oc2c1	x	x	x	x	x	7.3%
Cc1cc(C)c(C#N)c(SCc2cn3c(C)cccc3n2)n1	x	-4.6%	2.3%	i	18.4µM*	-7.4%
CC(OC(=O)c1n[nH]c(=O)c2ccccc12)C(=O)Nc1cc(F)ccc1F (configuration not stated)	x	x	x	x	x	-22.1%
Cn1c(Cl)c(C=O)c2cc(C=O)ccc21	x	x	x	x	x	27.1%
Cc1ccsc1/C=N/NC(=O)c1ccccc1	x	x	x	x	x	44.3%
COc1cc(C2CC(=O)c3cnc(N4CCN(Cc5ccccc5)CC4)nc3C2)cc(OC)c1OC (configuration not stated)	2.91µM*	13µM*	3.4%	5.8µM*	u	6.5%
CCn1ncc(CN2CCCC(C(=O)Nc3cccc(-c4cc5ccccc5[nH]4)c3)C2)c1C (configuration not stated)	u	16.4µM*	0.5%	u	u	-24.1%
CC(=O)Nc1cccc(NC(=O)CC2(Cc3nc4ccccc4s3)CCCC2)c1	x	x	x	x	x	-2.7%
O=C(Nc1ccccc1)c1snc2c(=O)[nH]cnc12	-120.7%	-3.3%	-2.5%	u	4.11µM*	-58.4%
COc1cc(-c2nc3c4c5c(sc4ncn3n2)COC(C)(C)C5)ccc1O	x	x	x	x	x	-0.6%
Cn1nc(-c2ccc(Cl)cc2)c2cc(C(=O)Oc3ccccc3Cl)sc21	x	x	x	x	x	-19.3%
CC(C)c1nnc(NC(=O)NCC(O)c2ccc(F)cc2)s1 (configuration not stated)	x	x	x	x	x	14.9%
COc1ccc(CNC(=S)N/N=C/c2ccc(OC)c(OC)c2)cc1	2.0%	22.7%	-1.6%	i	i	140.4%
CSc1ccc(CN2CCC(Oc3cccc(C(=O)N4CCCC4)c3)CC2)cc1	-3.7%	u	0.1%	u	u	6.6%
Cc1cc(C(F)(F)F)nc(SC(C(=O)O)c2ccccc2)n1 (configuration not stated)	x	x	x	x	x	11.2µM*
CN(C)C(=O)CSc1nnc(-c2cc(-c3cccs3)nc3ccccc23)o1	u	10.3µM*	12.4%	i	u	19.6%
CNC1=CC(=O)CC(c2ccccc2)C1 (configuration not stated)	u	u	1.9%	i	i	-7.6%
O=C(Cc1ccccc1[N+](=O)[O-])Nc1nccs1	2.91µM*	1.6%	-3.1%	i	i	-14.3%
O=C(CCCc1c[nH]c2ccccc12)NCC12CC3CC(CC(C3)C1)C2	x	x	x	x	x	-20.0%
COc1ccc(C(=O)COC(=O)CCS(=O)(=O)c2ccc(C)cc2)c(OC)c1	0.2%	0.5%	0.3%	i	i	-17.2%
CC1CCCC(NC(=O)COC(=O)/C=C/c2ccco2)C1C (configuration not stated)	-5.4%	-6.0%	-0.7%	i	u	u
COC(=O)c1cc(NC(=O)CN(c2cccc(OC)c2)S(=O)(=O)c2ccccc2)ccc1Cl	1.6%	18.5%	-2.2%	16.4µM*	1.46µM*	-4.7%
O=C(CO/N=C/c1ccccc1O)N1CCc2ccccc21	0.6%	6.3%	2.2%	i	13µM*	-1.1%
COc1ccc(-n2nc(C)c([C@H]3C=C[C@@H](OC(=O)Nc4ccc(Br)cc4)C3)c2C)cc1	x	x	x	x	x	-3.1%
